Sampled rows, rich in hits. Any-hit rate of the full collection: about 7.3%.
NPC1 prom act: activators of NPC1 promoter; Huh7 NPC1 promoter luciferase reporter, 24 h; Potency, µM (doses to about 9.22 µM), usual class: activators; hit rate 2.4% among 320,000; further: nearly all actives have a fitted effect of over 60% in size
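NPC1 promoter–luciferase Huh7 cells; 24 h compound; luminescence.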
ELG1 genotox: inducers of genotoxicity in HEK293T ELG1-luciferase cells. HEK293T ELG1-luciferase reporter, luminescence, 16 h. Potency, µM (doses to about 46 µM), actives largely listed as activators. hit rate 1.3% among 330,000. AID 504466; further: nearly all actives have a fitted effect of over 60% in size
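DMSO vehicle served as control against compound-treated ELG1-luciferase HEK293T cells; exposure lasted 16 hr at 37 °C and 5% CO2, followed by ONE-Glo luminescence detection after 30 min.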
Rab9 promoter act: activators of Rab9 promoter; Huh7 Rab9 promoter-luciferase reporter, luminescence, 24 h; AID 485297; hit rate 2.8% among 320,000; Potency, µM (titrated, usually from 9.22 µM), most hits filed as activators; further: nearly all actives have a fitted effect of over 60% in size
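Using Huh7 cells stably transfected with Rab9 promoter–luciferase, compounds were incubated 24 h at 37 °C, 5% CO2; luciferase luminescence was read 10 min after reagent addition.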
FLuc modulator: inhibits or activates purified firefly luciferase, miR-21 counter-screen | hit rate 6.9% among 360,000 | Potency, µM (doses to about 57.5 µM), hits mostly inhibitors | P08659 | purified FLuc, Km substrates, luminescence inhibition; further: nearly all actives have a fitted effect of over 55% in size
Target sequence (P08659 whole entry, looked up): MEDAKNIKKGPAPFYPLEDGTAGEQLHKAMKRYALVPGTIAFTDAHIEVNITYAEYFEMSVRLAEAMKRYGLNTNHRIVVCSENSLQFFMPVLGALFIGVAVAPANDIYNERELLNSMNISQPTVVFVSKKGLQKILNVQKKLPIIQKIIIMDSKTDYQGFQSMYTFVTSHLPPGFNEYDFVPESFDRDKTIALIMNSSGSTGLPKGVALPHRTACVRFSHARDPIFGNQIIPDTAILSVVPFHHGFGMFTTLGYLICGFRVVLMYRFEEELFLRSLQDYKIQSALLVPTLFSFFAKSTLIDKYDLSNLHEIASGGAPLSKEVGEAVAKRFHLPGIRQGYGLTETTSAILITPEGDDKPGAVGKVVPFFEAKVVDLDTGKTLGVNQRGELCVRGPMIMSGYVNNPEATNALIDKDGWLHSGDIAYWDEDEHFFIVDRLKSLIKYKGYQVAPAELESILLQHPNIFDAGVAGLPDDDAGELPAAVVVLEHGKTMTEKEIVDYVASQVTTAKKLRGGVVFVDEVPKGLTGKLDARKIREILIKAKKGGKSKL
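Purified P. pyralis luciferase (10nM final) with 10uM D-luciferin and 10uM ATP (Km levels) in 50mM Tris acetate pH 7.5, 10mM Mg acetate, 0.01% Tween-20, 0.05% BSA; qHTS 6-point titration, ~60 µM downward; luminescence read.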
SMN2 splice up: increases expression of the SMN2 splice variant; HEK293 SMN2-luciferase splicing reporter, luminescence, 30-36 h; Potency, µM (highest dose often 46.1 µM), usual class: activators; hit rate 2.8% among 210,000; AID 1458; further: nearly all actives have a fitted effect of over 55% in size
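qHTS luciferase splicing reporter: luminescence rises when SMN2 exon 7 is included in transfected HEK293 cells. Compound exposure lasted 30-36 h at 37C, with 4.5 mM final sodium butyrate as control, followed by a ONE-Glo read.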
p53 reactivator: re-activators of mutant p53; AID 504706; Potency, µM (doses to about 92.2 µM), actives largely listed as activators; hit rate 0.063% among 320,000; H1299 p53-A138V BP100-luciferase reporter, luminescence, 24 h; further: nearly all actives have a fitted effect of over 45% in size
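p53-null H1299 cells stably carrying temperature-sensitive p53-A138V and a BP100-luciferase reporter were pinned with compounds (4-point, 1:5 series) and held 24 hrs at 37 deg C. Luminescence was read 10 min after detection reagent.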
Hits are given with their value; i = inactive; ? = inconclusive; nt = not tested or not shown; [ ] = dose if it differs, or a comment. The call rests on the fitted dose curve; in most records, active means well fitted curve in the direction sought with a large enough effect; inconclusive means small, poorly fitted or top-dose-only effect, or another doubt; inactive means no such curve, though single readings can be large; an effect the other way counts as inactive or inconclusive.

SMILES	NPC1 prom act	ELG1 genotox	Rab9 promoter act	FLuc modulator	SMN2 splice up	p53 reactivator
O=C(Nc1cnc2ccccc2c1)c1cccc(-n2cnnn2)c1	4µM	i	4.5µM	24µM	?	i
CC(C)(C)c1ccc(C(=O)CCC(=O)OCC(=O)NCCc2ccc(S(N)(=O)=O)cc2)cc1	i	i	i	12µM	nt	i
COc1ccc(-c2nnc(-c3ccc(N(C)C)cc3)o2)cc1	nt	nt	nt	2.1µM	i	nt
CN(C(=O)COC(=O)COc1ccc(Cl)cc1Cl)c1c(N)n(Cc2ccccc2)c(=O)[nH]c1=O	i	i	i	i	nt	i
C[C@@H](C(=O)Nc1ccc(SC(F)F)cc1)N1C(=O)C2CCCCC2C1=O (stereo partly specified)	nt	i	nt	nt	nt	i
CCCc1cc(C(=O)Nc2c(C)nn(Cc3c(Cl)cccc3Cl)c2C)no1	nt	nt	nt	i	?	nt
O=C(N/N=C/c1ccc2cccnc2c1)c1ccco1	1.4µM	2.1µM	0.89µM	6µM	nt	i
Cc1ccc(-n2ncc(N(C)C)c(Cl)c2=O)cc1	0.4µM	?	1.1µM	5.4µM	?	i
CC(C)c1ccc2oc(-c3cc(N)ccc3O)nc2c1	0.89µM	?	?	0.15µM	i	nt
COC(=O)C1CCN(C(=O)c2ccc3nc(-c4cccc(OC)c4)oc3c2)CC1	1.8µM	?	2µM	21µM	nt	i
Cc1cccc(NC(=O)C(=O)NCC(c2cccnc2)N2CCc3ccccc3C2)c1C (stereo unspecified)	nt	nt	nt	i	nt	nt
O=C(N/N=C/c1ccc2c(c1)OCO2)c1cc(-c2ccc(F)cc2)nc2ccccc12	i	i	i	5.36µM	i	i
CCOC(=O)c1cccc(NC(=O)NCCc2c(C)nn(C)c2C)c1	nt	nt	nt	i	nt	nt
O=C(CN1C(=O)C2C3C=CC(C3)C2C1=O)Nc1ccc(S(=O)(=O)N2CCCCC2)cc1 (stereo unspecified)	i	i	i	i	i	i
Cc1nc2ccc(NC(=O)c3ccco3)cc2s1	?	?	2.8µM	?	nt	i
CCC1CCCCN1C(=O)c1cc(-c2ccc(Cl)c(Cl)c2)on1 (stereo unspecified)	?	?	?	19µM	i	?
CCc1nnc(NC(=O)CSc2nc(C)c3c(c2C#N)CCCC3)s1	?	i	?	8.5µM	nt	i
Cc1cc(C)c2c(C)c(C(=O)N3CCC(c4nc5ccccc5s4)CC3)oc2c1	nt	nt	nt	i	nt	nt
CN(C)C(=O)c1ccc(NC(=O)CSc2nnc(-c3ccc4c(c3)OCO4)o2)cc1	i	i	i	i	nt	i
O=c1nc(/C=C/c2ccc(O)c(O)c2)oc2ccccc12	?	21µM	?	8.5µM	nt	?
CCc1ccc(CNC(=O)c2sc3ncccc3c2-n2c(C)ccc2C)cc1	nt	nt	nt	i	nt	nt
COc1cccc(N=Nc2ccc3cccnc3c2O)c1	i	16µM	i	8.5µM	nt	35µM
COc1ccc(-n2nnc3c(SCC(=O)Nc4ccc5c(c4)OCCO5)ncnc32)cc1	i	i	i	7.6µM	i	?
CC1Cc2cc(/C=C3/SC(=S)NC3=O)ccc2O1 (stereo unspecified)	?	i	4µM	2.7µM	nt	i
CC1CCN(C(=O)c2ccc(-c3ccccc3Cl)o2)CC1	0.891µM	?	0.316µM	2.13µM	nt	?
SMILES	NPC1 prom act	ELG1 genotox	Rab9 promoter act	FLuc modulator	SMN2 splice up	p53 reactivator
Cn1cnnc1SCC(=O)c1ccc(O)c(O)c1	i	i	?	i	i	i
O=C(CN1C(=O)NC2(CCCC2)C1=O)Nc1cccc(Cl)c1	i	i	i	i	nt	i
CCOC(=O)/C(C#N)=C/C=C1/C=CC=CN1C	i	i	?	?	nt	i
Cc1cccc(NC(=O)c2ccc(Cl)nc2)n1	i	i	i	i	nt	i
O=C(CSc1nnc2ccccn12)c1ccc(Cl)cc1	i	?	3.5µM	?	i	i
COc1ccc(NC(=O)Nc2cccnc2)cc1	i	i	i	17µM	i	i
N/C(=N\OC(=O)c1cccc(Cl)c1)c1ccccn1	3.2µM	?	3.2µM	0.6µM	14µM	nt
O=S(=O)(c1ccccc1)N1CCC2(CC1)CN(Cc1ccccc1)C2	nt	nt	nt	nt	i	nt
COc1ccc(S(=O)(=O)Nc2cccc(-c3ccc(N4CCCC4)nn3)c2)cc1OC	nt	nt	nt	17µM	nt	nt
COc1cc(OC)cc(C(=O)Nc2ccc(-n3cnnn3)c(C)c2)c1	?	?	?	15.1µM	i	i
COc1cccc(N/N=C/c2cccc(Br)c2O)c1	?	?	?	6.7µM	nt	i
COc1ccc(C(=O)NCCc2ccccc2)cc1OC	?	i	4µM	?	nt	?
Cn1nnnc1SCc1ccc(C(=O)Nc2ccc(Br)cc2)cc1	?	?	?	6µM	i	i
COc1ccc(CNC(=O)c2cnc(N3CCCC3)nc2C)cc1	nt	nt	nt	i	nt	nt
O=C(CSc1nccn1Cc1ccccc1)Nc1ccc2c(c1)OCCO2	nt	nt	nt	13µM	nt	nt
CC(/C=N/NC(=O)c1ccc2nc(C)[nH]c2c1)=C\c1ccccc1	i	i	i	8.5µM	i	i
O=C(COc1ccccc1[N+](=O)[O-])Nc1cccnc1	i	?	?	?	nt	i
Cc1cc2oc(=O)cc(CN(C)Cc3cccc(F)c3)c2cc1Cl	i	i	i[1.84 µM]	i	nt	i
CCN(CC)c1ccc(/C=N/NC(=O)c2cnccn2)cc1	i	12µM	?	12µM	20µM	?
Cc1ccnc(NC(=O)c2ccc(NC(=O)CC3SC(N4CCCC4)=NC3=O)cc2)c1 (stereo unspecified)	i	i	i	i	nt	i
CCN1CCOC(=O)C1CC(=O)Nc1ccc(Br)cc1 (stereo unspecified)	nt	nt	nt	i	i	nt
O=C(CN1C(=O)S/C(=C\c2ccccc2)C1=O)NC1CCS(=O)(=O)C1 (stereo unspecified)	i	i	i	i	nt	i
CCCCc1nc(SCc2ccc([N+](=O)[O-])cc2)n[nH]1	i	i	i	i	i	i
O=C(NCCc1ccc2c(c1)OCCO2)c1ccccn1	2.2µM	?	2µM	12µM	nt	?
CCOc1ccccc1NC(=O)C(NCCN(C)C)c1ccccc1 (stereo unspecified)	i	i	i	i	i	i
SMILES	NPC1 prom act	ELG1 genotox	Rab9 promoter act	FLuc modulator	SMN2 splice up	p53 reactivator
COc1ccc(S(=O)(=O)N2CCOC23CCN(C(=O)c2ccccc2OC)CC3)cc1	i	?	i	i	nt	i
Cc1[nH]c2ccccc2c1/C=N/NC(=O)c1cccs1	i	?	i	26.9µM	?	i
O=C(CSc1nnc(-c2ccc3c(c2)OCCO3)o1)N1CCCC1	?	?	2.51µM	6.75µM	?	i
Cc1ccc(/C=C/C(=O)N2CC(C)CC(C)C2)o1 (stereo unspecified)	i	i	i	i	i	i
CCc1ccc(NS(=O)(=O)c2[nH]ncc2C(=O)OC)cc1	nt	nt	nt	i	i	nt
CCOc1ccc(C(=O)COC(=O)c2nc3nccc(C)n3n2)cc1	i	i	i	i	nt	i
